The source of these data is PubChem BioAssay AID1508600 (Functional Genomics Laboratory (NCATS/FGL), 2020).

In all, about 53,000 sequences went through this assay and about 3,700 (7%) were called active. This is one part of a sample in which actives are shown more often than they occur.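 The calls were made as follows: active = gene knockdowns whose robust z-score for IL-1 alpha signal is at least 2 or at most -2, so actives lie on both sides; inactive = the rest.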

The nature of the assay: Components of the Cytosolic LPS Sensing Pathway: Gene Identification via Genome-wide siRNA Screen.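 Also: robust z of the log signal after scaling to non-targeting control siRNA wells of the plate.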 As to conditions: RAW264.7 macrophages, IL-1a HTRF, actives lie on both sides, screened at 100 nM (by protocol), cells primed 5 h with Pam3CSK4 first. An outline of the steps: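 Mouse macrophage line RAW264.7 is transfected with siRNA (100 nM final), grown 48h, primed with TLR ligand Pam3CSK4 5 h and given intracellular LipidA 24 h. IL-1a in supernatant is read by HTRF and viability by luminescence.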
Background: Time-resolved FRET reads energy transfer from a long-lived donor to a nearby acceptor.
In the case of GCUUUUUGACUACGUAGCCTT against Hkdc1, the z-score was 0.0141 (inactive).

Turning to GGAUAUGGAAGAAGUUGUGTT against Olfr1089, the z-score is -2.2 (active). The value for CUGGAUGCAUUAACUUCUUTT against Olfr1219 was 0.326 (inactive); that for CCUCUUUGGGACUAUAGACTT against Olfr1357 was -0.378 (inactive); that for CCUACGUGAACAUGACGGUTT against Agfg1 was 0.096 (inactive). The value for GUGUAUCCCAGGCUAUCACTT against Vmn1r19 was -1.17 (inactive); that for GCCCAUGUUUUUUUUUCUGTT against Olfr648 was 0.776 (inactive); that for GGGAUGCUGUCUUCUGUCATT against Prex1 was -3.39 (active). The value for GGUCAUAGGUACGUAUCCGTT against Siglech was -0.465 (inactive). On to GGUCCAUCAGGAAAAUCAATT against Obox6, for which the z-score was 0.0445 (inactive). For the sequence “GCUGCCUCUUUCUUUGCUUTT against Pllp”, the z-score is -0.769 (inactive). As for UAUGACUCCACUCUUCUCUTT against Olfr1158, the figure is -2 (active); as for GGAAGUCAUUUUUUCCAAGTT against Msantd4, 1.12 (inactive); as for GAAGGAAGAAUAUUGGCCCTT against Il17rd, -1.88 (inactive). Consider GCCUAAACUACCCUUAUAGTT against Ocln, for which the z-score was 3.4 (active). The value for CCGGGAAAUUCUGUUAGCCTT against Pla2g1b was -1.95 (inactive); that for GGACAGAGUUUUCAUUUUGTT against Rptn was -1.51 (inactive). The value for GAACAACAACAGACAAGUGTT against Cxcl12 was -0.65 (inactive). The value for CCCAAUCCUGUCAAUAGUCTT against Gfpt1 was -0.911 (inactive).

As to GCGAGGAAAGAGCACUGUATT against Fam107a, the z-score was -0.103 (inactive). As for GGUUUGCAUAUCUCACCCUTT against Sirt6, the figure is -2.38 (active); as for GGACAACCAAGGAAGAAACTT against Fam205c, 0.816 (inactive). The value for GCAAAUGAAUCAUGGGUGGTT against Rnf141 was 0.116 (inactive); that for GCUCUGCUGUGUUAUAUGGTT against C330011M18Rik was 0.144 (inactive); that for GGGAAAAUUCCAGAAUCGCTT against Musk was 0.315 (inactive). As for GGUUAAAGUGUAUUUACAGTT against Fkbp14, the figure is 0.124 (inactive); as for GGUAUCUGUGUGACUUCACTT against Pgpep1, 3.63 (active). On to GGCACACACUGAUUUUUUUTT against Cops2, for which the z-score is 0.0987 (inactive). As for GGUGUACCCUGAAUUUGAATT against Wdr62, the figure is -1.67 (inactive). As for GGAUAGCUGCCAACACUACTT against Baiap2l2, the figure is -0.689 (inactive).
